The text below walks through data of PubChem BioAssay (NCATS).

Unmarked numbers belong to inactive results. Records with an inconclusive call do not appear. Active and inactive are the calls of the source. Unless noted, calls follow the shape of the dose curve; as a rule, active = well fitted curve in either direction with a large enough effect (not every such curve was filed as active); inconclusive = small, poorly fitted or top-dose-only effect, or another doubt; inactive = flat fitted curve, though single readings scatter.

The target in experiment [1] is Lysosomal acid glucosylceramidase (Homo sapiens) (UniProt P04062). Nature of the experiment: Glucocerebrosidase-p2 (AID 348; in the data active = potency below about 10 µM; also: potency is read from the fitted curve at half-maximal effect). Conditions: purified GBA, blue fluorogenic substrate, 40 min. The essentials:
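Normal human glucocerebrosidase (0.2 nM) with blue fluorogenic substrate (80 uM final) in citrate/phosphate pH 5.9 with 10mM sodium taurocholate, 0.01% tween-20; 40 min RT, NaOH/glycine stop; fluorescence Ex 365/Em 440; AC50 from a titration from 0.6 nM upwards.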

The nature of experiment [2]: AP1 Signaling Pathway (AID 357). Also: % is scaled to controls: 0 for no effect and ±100 for the full control effect. Particulars: ME-180 AP-1-bla reporter, EGF-induced, beta-lactamase ratio, 5 h; at 7.69 µM (top of the series) unless noted. In outline: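 ME-180 cells with beta-lactamase reporter under AP-1 response element, stimulated with EC50 EGF; compounds tested in titration series, 5 h at 37 °C. CCF4 substrate added 2.5 h at room temperature; 460/530 nm emission ratio gave %activity and AC50.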

Experiment [3] concerns the target Cytochrome P450 1A2 (Homo sapiens) (UniProt P05177). The experiment in a line: p450-cyp1a2 (AID 410; calls by dose curve; also: potency is read from the fitted curve at half-maximal effect;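 as to activity change, negative = inhibition: -100% = full effect of reference inhibitor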). Conditions: recombinant CYP1A2, luciferin-ME demethylation, luminescence; series mostly up to 11.4 µM. In outline: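 20nM CYP1A2, 100uM Luciferin-ME (=Km), 100mM KPO4; cpd 10 min RT; +NADPH regen, 60 min RT; stop/detect 20 min; luminescence. Normalized to furafylline 57 uM = full inhibition.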

Experiment [4] in a line: NFAT Signaling Pathway (AID 444).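 Also: carbachol stimulus at about its EC50 of 1 µM final; % is scaled to controls: 0 for no effect and ±100 for the full control effect.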 Particulars: Jurkat NFAT-bla M1, carbachol, beta-lactamase ratio, 5 h; at 7.69 µM (top of the series) unless noted. The essentials: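 Jurkat cells carrying an NFAT-driven β-lactamase reporter and co-transfected muscarinic M1 receptor were treated with compound plus carbachol (1 uM final, an EC50 level) for 5 h at 37 °C. CCF4 loading followed for 1 h at RT; 460/530 nm ratio gave %activity.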

Experiment [5] is described as follows: Stat Signaling Pathway (AID 446).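 Also: ME-180 cervical cancer cells given 40 pM IL-6 alongside compound; SIE-controlled beta-lactamase reporter measured as 460/530 nm FRET emission ratio; % is scaled to controls: 0 for no effect and ±100 for the full control effect.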 Conditions: ME-180 (cervical carcinoma) SIE beta-lactamase reporter, IL-6 stimulated, 5 h; at 7.69 µM (top of the series) unless noted. In outline:
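FRET read-out (405 nm excitation, 460/530 nm emission) of a beta-lactamase reporter under a STAT-inducible element in ME-180 cervical carcinoma cells. Cells with compound receive 40 pM IL-6 for 5 h. Values are normalised to AC90 stimulation and AC90 JAK-inhibitor controls.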

Experiment [6] addresses Glucocorticoid receptor (Homo sapiens) (UniProt P04150). Nature of the experiment: GR-GFP Redistribution (AID 450;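 active = compounds whose dose series gives a full or clear partial fitted curve of increased nuclear translocation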; also: potency is read from the fitted curve at half-maximal effect). Conditions: U2OS GR-GFP nuclear translocation, laser cytometry, 2 h.
The target is the same in experiment [7]. Nature of the experiment: GR-EFC Redistribution (AID 451; calls by dose curve; also: potency is read from the fitted curve at half-maximal effect). Particulars: CHO-K1 GR-EFC translocation, beta-gal luminescence, 2 h. The essentials:
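CHO-K1 cells stably expressing nuclear-localized β-gal enzyme acceptor and GR fused C-terminally to the enzyme donor fragment; ligand-driven nuclear translocation restores β-gal by complementation. Compounds titrated up to 46 uM final, 2 h at 37 °C; luminescence read.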

Experiment [8] has as its target Mitogen-activated protein kinase 10 (Mus musculus) (UniProt Q61831). The experiment in a line: JNK3 AlphaScreen Assay (AID 530).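 Also: kinase came from lysate of stimulated human HepG2 cells; % is scaled to controls: 0 for no effect and ±100 for the full control effect.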 Conditions: JNK3 lysate, c-Jun phosphorylation; series mostly up to 11.4 µM. The essentials: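 Biotinylated GST-cJun(1-79) served as substrate for JNK3 in HepG2 lysates stimulated with IL-1beta and TNF-alpha. ATP was 10 uM final, pH 7.6. Ser73 phosphorylation was quantified by AlphaScreen (680 nm excitation).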

For experiment [9], the target named is 3',5'-cyclic-AMP phosphodiesterase 4B (Homo sapiens) (UniProt Q07343). Nature of the experiment: qHTS Assay for Inhibitors of PDE-IV (AID 607; active = well fitted activation curve with a large enough effect in the main read-out, with a control signal flat, not every such curve was filed as active; also: % of control where 0% means no effect). Conditions: HEK293 ACTOne CNG channel cells, membrane potential fluorescence; series mostly up to 22.9 µM. In outline:
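Cell-based read-out of cAMP via a modified cyclic nucleotide-gated channel and membrane potential dye (535/590 nm) in HEK293 cells expressing PDE4 endogenously. Compounds tested up to 22.9 uM final; 100 uM RO 20-1724 reference.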

Chain of Cytochrome P450 1A2 (Homo sapiens) (P05177 whole entry, looked up): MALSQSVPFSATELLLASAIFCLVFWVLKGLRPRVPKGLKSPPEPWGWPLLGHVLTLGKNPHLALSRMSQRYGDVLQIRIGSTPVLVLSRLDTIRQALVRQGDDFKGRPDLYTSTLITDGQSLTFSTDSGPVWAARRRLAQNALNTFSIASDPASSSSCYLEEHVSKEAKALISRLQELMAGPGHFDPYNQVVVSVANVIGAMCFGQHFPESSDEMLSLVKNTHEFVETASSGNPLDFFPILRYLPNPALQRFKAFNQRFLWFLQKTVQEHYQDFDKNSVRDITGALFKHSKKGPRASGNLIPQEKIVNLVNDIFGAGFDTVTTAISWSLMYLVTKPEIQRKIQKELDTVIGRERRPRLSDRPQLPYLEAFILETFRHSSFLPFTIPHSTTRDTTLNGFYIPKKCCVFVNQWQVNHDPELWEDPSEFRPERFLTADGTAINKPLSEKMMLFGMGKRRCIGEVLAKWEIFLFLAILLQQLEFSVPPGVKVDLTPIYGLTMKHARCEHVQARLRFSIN
Chain of Glucocorticoid receptor (Homo sapiens) (P04150 whole entry, looked up): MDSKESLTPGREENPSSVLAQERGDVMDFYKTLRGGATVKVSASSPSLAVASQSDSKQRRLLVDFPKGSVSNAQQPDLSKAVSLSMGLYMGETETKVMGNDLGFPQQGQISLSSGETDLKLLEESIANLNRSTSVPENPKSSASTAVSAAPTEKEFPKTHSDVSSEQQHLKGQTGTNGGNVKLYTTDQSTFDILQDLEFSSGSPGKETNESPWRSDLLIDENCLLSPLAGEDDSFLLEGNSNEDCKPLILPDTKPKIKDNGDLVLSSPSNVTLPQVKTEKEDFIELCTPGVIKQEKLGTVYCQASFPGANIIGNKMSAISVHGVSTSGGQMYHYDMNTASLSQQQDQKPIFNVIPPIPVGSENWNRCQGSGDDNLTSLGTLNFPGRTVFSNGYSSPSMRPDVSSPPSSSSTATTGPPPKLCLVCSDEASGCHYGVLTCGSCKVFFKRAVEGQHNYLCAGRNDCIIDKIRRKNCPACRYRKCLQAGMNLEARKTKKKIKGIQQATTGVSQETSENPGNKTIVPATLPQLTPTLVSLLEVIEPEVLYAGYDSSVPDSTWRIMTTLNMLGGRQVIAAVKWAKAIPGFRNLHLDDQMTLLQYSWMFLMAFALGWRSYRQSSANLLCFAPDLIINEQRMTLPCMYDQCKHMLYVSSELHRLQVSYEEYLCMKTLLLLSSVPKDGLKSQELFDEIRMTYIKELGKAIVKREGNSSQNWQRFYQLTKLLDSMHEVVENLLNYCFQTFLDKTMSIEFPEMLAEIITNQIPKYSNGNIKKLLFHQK
Chain of Lysosomal acid glucosylceramidase (Homo sapiens) (P04062 whole entry, looked up): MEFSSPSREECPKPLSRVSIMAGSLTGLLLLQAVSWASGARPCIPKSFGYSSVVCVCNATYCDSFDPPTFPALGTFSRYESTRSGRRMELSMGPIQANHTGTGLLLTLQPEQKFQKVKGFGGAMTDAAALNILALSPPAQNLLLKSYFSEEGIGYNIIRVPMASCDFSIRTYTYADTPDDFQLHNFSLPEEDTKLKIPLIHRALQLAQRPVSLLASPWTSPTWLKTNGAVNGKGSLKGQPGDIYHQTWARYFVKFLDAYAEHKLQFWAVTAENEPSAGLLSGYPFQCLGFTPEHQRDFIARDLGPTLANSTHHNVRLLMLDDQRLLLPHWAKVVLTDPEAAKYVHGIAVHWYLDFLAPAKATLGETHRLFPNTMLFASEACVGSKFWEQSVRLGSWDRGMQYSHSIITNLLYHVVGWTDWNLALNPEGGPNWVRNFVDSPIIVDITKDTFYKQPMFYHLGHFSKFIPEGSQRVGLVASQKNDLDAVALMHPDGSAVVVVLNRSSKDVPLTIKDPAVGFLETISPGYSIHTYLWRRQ
Chain of 3',5'-cyclic-AMP phosphodiesterase 4B (Homo sapiens) (Q07343 whole entry, looked up): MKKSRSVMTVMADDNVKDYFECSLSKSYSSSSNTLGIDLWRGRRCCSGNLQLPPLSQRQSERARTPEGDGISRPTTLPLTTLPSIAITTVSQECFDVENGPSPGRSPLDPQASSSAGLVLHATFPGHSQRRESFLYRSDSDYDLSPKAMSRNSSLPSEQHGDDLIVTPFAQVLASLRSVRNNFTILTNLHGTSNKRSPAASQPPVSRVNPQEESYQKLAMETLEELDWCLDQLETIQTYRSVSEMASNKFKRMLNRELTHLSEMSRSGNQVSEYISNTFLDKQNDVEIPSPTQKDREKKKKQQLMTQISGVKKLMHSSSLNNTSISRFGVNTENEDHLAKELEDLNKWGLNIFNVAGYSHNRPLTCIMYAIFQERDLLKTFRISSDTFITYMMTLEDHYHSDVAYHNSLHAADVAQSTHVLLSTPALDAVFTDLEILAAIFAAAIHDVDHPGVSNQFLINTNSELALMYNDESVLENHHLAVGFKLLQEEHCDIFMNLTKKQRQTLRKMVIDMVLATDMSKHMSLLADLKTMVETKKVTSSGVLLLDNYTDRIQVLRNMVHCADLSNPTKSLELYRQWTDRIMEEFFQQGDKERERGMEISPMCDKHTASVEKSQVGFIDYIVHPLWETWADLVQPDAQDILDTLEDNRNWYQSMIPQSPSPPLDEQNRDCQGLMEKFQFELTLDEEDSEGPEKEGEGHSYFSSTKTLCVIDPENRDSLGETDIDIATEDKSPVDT

In the case of `CC1(C)[C@@H]2CC[C@]1(C)[C@@H](OC(=O)/C=C\c1ccccc1)C2`, the Potency in [1] is > 11.4 µM; in [6] it was > 46 µM; in experiment [7], > 9.22 µM. Further, the activity change, negative = inhibition in experiment [2] is 5.51%; in experiment [3], -3.4% [at 2.29 µM]; in experiment [4], -17.9%. In [5], the activity, negative = inhibition was 21.7%. The Potency entry in experiment [8] and in [9] was “inactive” in each case.
Turning to `CC(=O)C=NCC(=O)O`, the Potency in experiment [1] is > 11.4 µM; in [6], > 46 µM; in experiment [7], > 9.22 µM. Besides, the activity change, negative = inhibition in experiment [2] is -0.671%; in experiment [4], 3.49%. The Potency result in experiment [3], in experiment [8] and in [9] was “inactive” in each case. In experiment [5], the activity, negative = inhibition is -0.18%.
As for `O=C(O)[C@H]([C@H]1NCCS1)N1C(=O)c2ccccc2C1=O`, the Potency in experiment [1] is > 11.4 µM; in experiment [3] it was 5.01 µM (active); in experiment [6] it was > 46 µM; in experiment [7], > 9.22 µM. For the same molecule, the figures for the activity change, negative = inhibition in experiment [2] and in experiment [4] were 20.1% and 8.05%, respectively. Also, the activity, negative = inhibition in experiment [5] was 3.15%. For the same molecule, the Potency result in experiment [8] and in experiment [9] was “inactive” in each case.
With `C[C@H]1CN(CCO)CCN1c1ccccc1`, the values for the Potency in experiment [1], in experiment [6] and in experiment [7] were > 11.4 µM, > 46 µM and > 9.22 µM, respectively. The activity change, negative = inhibition was 11.5% in [2] and -5.83% in experiment [4]. Also, the Potency result in experiment [3], in experiment [8] and in experiment [9] was “inactive” each time. Further, the activity, negative = inhibition in experiment [5] is 7.5%.
Take `O=C(O)c1cccc(SSc2cccc(C(=O)O)c2)c1`: the Potency in experiment [1] is > 11.4 µM; in experiment [3], 5.01 µM (active); in experiment [6], > 46 µM; in experiment [7] it was > 9.22 µM. The activity change, negative = inhibition in experiment [2] is 0.262%; in experiment [4] it was 17.5%. Besides, the activity, negative = inhibition in experiment [5] is -14.5%. The Potency entry in experiment [8] and in experiment [9] was “inactive” throughout.
`O=C(O)[C@H]1[C@H](C(=O)O)[C@H](C(=O)O)C[C@@H]1C(=O)O`: the Potency in [1] is > 11.4 µM; in experiment [6], > 46 µM; in experiment [7], > 9.22 µM. Also, the activity change, negative = inhibition in [2] is -1.4%; in experiment [4], 2.63%. In addition, the Potency result in experiment [3], in [8] and in [9] was “inactive” throughout. Also, the activity, negative = inhibition in experiment [5] was 4.24%.
As for `O=[N+]([O-])c1ccccc1N=Nc1c(O)[nH]c2ccc(S(=O)(=O)O)cc12`, the Potency is > 11.4 µM in experiment [1], 1 µM (active) in experiment [3], > 46 µM in experiment [6] and > 9.22 µM in experiment [7]. Further, the activity change, negative = inhibition is -1.77% in [2] and 11% in experiment [4]. Moreover, the activity, negative = inhibition in [5] is -1.49%. The Potency result in experiment [8] and in experiment [9] was “inactive” in each case.
Consider `Nc1nc2c(c(=O)[nH]1)CN(c1ccc(S(N)(=O)=O)cc1)CN2`, for which the Potency was > 11.4 µM in experiment [1], > 46 µM in experiment [6] and > 9.22 µM in [7]. In addition, the activity change, negative = inhibition in [2] was -2.56%; in experiment [3] it was 8.8% [at 2.29 µM]; in experiment [4], 12%. In experiment [5], the activity, negative = inhibition was 1.71%. In addition, the Potency entry in experiment [8] and in experiment [9] was “inactive” throughout.
Turning to `O=C(O)/C=C\C(=O)Nc1ncn[nH]1`, the Potency was > 11.4 µM in experiment [1], > 46 µM in experiment [6] and > 9.22 µM in experiment [7]. In addition, the values for the activity change, negative = inhibition in experiment [2] and in experiment [4] were 8.44% and 2.25%, respectively. Further, the Potency result in experiment [3], in [8] and in experiment [9] was “inactive” each time. The activity, negative = inhibition in experiment [5] was 2.6%.
Turning to `O=C(O)CCC(=O)Nc1ccc2ccccc2c1`, the Potency was > 11.4 µM in experiment [1], 0.0631 µM (active) in experiment [3], > 46 µM in experiment [6] and > 9.22 µM in [7]. The activity change, negative = inhibition in experiment [2] was -0.421%; in [4], 4.48%. In addition, in [5], the activity, negative = inhibition was 8.45%. Also, the Potency result in [8] and in experiment [9] was “inactive” each time.
`CC(C)(N=NC(C)(C)C1=NCCN1)C1=NCCN1`: the Potency in experiment [1] was > 11.4 µM; in experiment [6] it was > 46 µM; in experiment [7], > 9.22 µM. Besides, the activity change, negative = inhibition was 3.01% in experiment [2] and 7.08% in experiment [4]. In addition, the Potency result in experiment [3], in experiment [8] and in experiment [9] was “inactive” each time. Besides, the activity, negative = inhibition in experiment [5] was 3.73%.
On to `CN1CCCN(C)C1c1cc([N+](=O)[O-])ccc1O`, for which the Potency in experiment [1] was > 11.4 µM; in experiment [6], > 46 µM; in [7], > 9.22 µM. Moreover, the activity change, negative = inhibition is 7.56% in [2] and -23.2% in experiment [4]. Besides, the Potency entry in [3], in experiment [8] and in experiment [9] was “inactive” each time. For the same molecule, the activity, negative = inhibition in experiment [5] is -0.988%.
On to `O=C(O)c1ccc(Nc2ccnc3cc(Cl)ccc23)cc1O`, for which the Potency was > 11.4 µM in [1], 3.98 µM (active) in experiment [3], > 46 µM in experiment [6] and > 9.22 µM in experiment [7]. The activity change, negative = inhibition in [2] was -7.31%; in experiment [4], 11.5%. Besides, the activity, negative = inhibition in experiment [5] was -9.48%. Also, the Potency entry in experiment [8] and in experiment [9] was “inactive” throughout.
For the molecule `O=C1CCC(c2ccccc2)(c2ccccc2)CC1`, the Potency was > 11.4 µM in [1], > 46 µM in [6] and > 9.22 µM in experiment [7]. The activity change, negative = inhibition in [2] was 5.18%; in [4], -2.6%. For the same molecule, the Potency entry in experiment [3], in experiment [8] and in experiment [9] was “inactive” in each case. Besides, the activity, negative = inhibition in experiment [5] was 1.75%.
